Source: PubChem BioAssay (several laboratories)
ALR inh = inhibitors of human ALR sulfhydryl oxidase, primary screen, biochemical, H2O2 detection, HRP-luminol luminescence, single point | hit rate 3.8% among 290,000 | inhibition, % (test concentration not listed) | FAD-linked sulfhydryl oxidase ALR (Homo sapiens), P55789 | purified ALR, DTT oxidation;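 active = mean replicate inhibition above about 79%, with every replicate also reaching it, limit read from the data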
A3A deaminase = APOBEC3A ssDNA deaminase inhibitors, primary screen, selectivity assay for APOBEC3G inhibitor project, biochemical, FAM/TAMRA oligo cleavage fluorescence; inhibition, % at 20 µM; DNA dC->dU-editing enzyme APOBEC-3A (Homo sapiens), P31941; recombinant A3A, FAM/TAMRA ssDNA deamination fluorescence; AID 493011, 2011; hit rate 0.41% among 330,000;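 active = at least 40% inhibition at 20 µM here, with at most 30% in a related deaminase screen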;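 also: plate controls were A3A with DMSO for no effect and wells lacking A3A enzyme for full effect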
Target sequence (P31941 whole entry, looked up): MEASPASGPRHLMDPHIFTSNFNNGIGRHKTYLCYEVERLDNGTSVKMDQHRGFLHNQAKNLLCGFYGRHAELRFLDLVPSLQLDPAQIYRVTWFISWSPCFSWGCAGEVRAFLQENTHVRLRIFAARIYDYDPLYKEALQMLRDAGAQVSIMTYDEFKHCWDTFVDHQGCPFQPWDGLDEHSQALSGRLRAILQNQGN
NRP1-CendR mod = modulators of CendR peptide binding to NRP-1, primary screen, biochemical, fluorescence polarization, uHTS; FAM-RPARPAR peptide binding to NRP-1; Neuropilin-1 (Homo sapiens), O14786; inhibition, % at 25 µM; hit rate 0.85% among 360,000; AID 602438, 2012;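 active = inhibition or corrected inhibition above about 18%, plus a signal ratio from 0.5 to 1.5, limit read from the data, passing the limit was not always enough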
M18AAP inhibitor = PfM18AAP inhibitors, malaria aminopeptidase, primary screen, biochemical, QFRET, recombinant enzyme. M18 aspartyl aminopeptidase (Plasmodium falciparum 3D7). H-Glu-NHMec fluorogenic cleavage. inhibition, % at 7.35 µM. hit rate 1.2% among 290,000. AID 1822, 2009;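 active = inhibition above the campaign mean inhibition over all tested compounds plus 3 SD, cut at about 28% in these data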;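 also: 0% = plate median of test compound wells and 100% = 2 mM ZnCl2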
Yeast superoxide = reduction of superoxide in aged yeast, primary screen, HTS; S. cerevisiae aged cells, superoxide DHE fluorescence; stronger effect = lower value; superoxide response (% of plate mean), % at 10 µM; hit rate 0.18% among 330,000; AID 2690, 2010;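 active = superoxide response under a set limit, about three screen SD below normal, cut at about 65% in these data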;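 also: yeast aged for seven days with compound at 30 °C before DHE staining; 100% = average MFI of all compound-treated wells on the plate with controls excluded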
APOBEC3G inh = APOBEC3G DNA deaminase inhibitors, primary screen, biochemical, fluorescence, single-stranded DNA substrate, uHTS | DNA dC->dU-editing enzyme APOBEC-3G (Homo sapiens), Q9HC16 | AID 493012, 2011 | hit rate 0.28% among 330,000 | recombinant A3G, ssDNA deamination FAM/TAMRA fluorescence | inhibition, % at 20 µM;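 active = inhibition of at least 40% at 20 µM, with no more than 30% in the related APOBEC3A deaminase screen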;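 also: plate controls were DMSO wells with A3G for no effect and wells lacking A3G enzyme for full effect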
Target sequence (Q9HC16 whole entry, looked up): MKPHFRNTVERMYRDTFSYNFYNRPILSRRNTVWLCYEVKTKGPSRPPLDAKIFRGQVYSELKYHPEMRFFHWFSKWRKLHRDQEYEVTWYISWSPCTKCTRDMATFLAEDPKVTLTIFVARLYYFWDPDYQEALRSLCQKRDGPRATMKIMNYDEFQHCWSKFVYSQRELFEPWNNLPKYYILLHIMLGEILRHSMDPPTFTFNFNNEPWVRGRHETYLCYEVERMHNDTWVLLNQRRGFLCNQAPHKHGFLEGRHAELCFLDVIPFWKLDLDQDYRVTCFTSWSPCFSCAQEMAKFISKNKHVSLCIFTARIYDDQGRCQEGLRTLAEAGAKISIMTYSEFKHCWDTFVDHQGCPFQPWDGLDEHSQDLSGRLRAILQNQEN
APOBEC3G confirm = APOBEC3G deaminase inhibitor retest, confirmation, biochemical, fluorescence, single-stranded DNA substrate, single concentration | AID 493152, 2011 | hit rate 72% among 890 | recombinant A3G ssDNA deaminase, UDG/FAM-TAMRA fluorescence | shares compounds with APOBEC3G inh | inhibition, % at 20 µM;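 active = inhibition reaching a set limit in any replicate at 20 µM, the limit being 80% of the first screen's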
UDG A3G counter = E. coli UDG inhibitors, confirmation, counter-screen for APOBEC3G inhibitor project, biochemical, single concentration, fluorescence, FAM/TAMRA oligo. shares compounds with APOBEC3G inh. UDG counterscreen. inhibition, % at 20 µM. 710 tested, under 10 active. AID 504715, 2011;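 active = compounds giving 40% or more inhibition at 20 µM in any one of the three replicates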;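 also: plate controls were DMSO wells with UDG and oligo for no effect and DMSO wells lacking both for full effect; inhibitors lower the FAM signal released by uracil excision and alkaline cleavage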
Active calls of the source: *. Hits are enriched below; roughly 5.2% of the tested compounds scored in any of these assays.

Screening Cc1nc(CCNC(=O)CC2C(=O)NCCN2Cc2ccc(F)cc2)sc1C (stereo not given) returned ALR inh -14, A3A deaminase -4, NRP1-CendR mod 11, M18AAP inhibitor -8, Yeast superoxide 107 and APOBEC3G inh -5.
COC(=O)c1cn(C(=O)c2ccco2)c2ccccc12 was read as ALR inh -4, A3A deaminase 1, NRP1-CendR mod -6, M18AAP inhibitor 4, Yeast superoxide 85 and APOBEC3G inh -1.
C=C(C)C(=O)Nc1cccc(C2=NOC3(C2)C[C@@H](C(N)=O)N(C(=O)CC(c2ccccc2)c2ccccc2)C3)c1 (stereo not given in full) was read as A3A deaminase 24, NRP1-CendR mod -11, Yeast superoxide 95, APOBEC3G inh 70*, APOBEC3G confirm 71* and UDG A3G counter 3.
Cc1cc(C)cc(N2C(=O)CSC2c2cccs2)c1 (stereo not given) was read as ALR inh -1, A3A deaminase 1, NRP1-CendR mod -15, M18AAP inhibitor 1, Yeast superoxide 101 and APOBEC3G inh -1.
Cc1cccc2cc(COC(=O)c3ccccn3)c(=O)[nH]c12 was read as ALR inh -2, A3A deaminase -15, NRP1-CendR mod 14, M18AAP inhibitor 1, Yeast superoxide 94, APOBEC3G inh 40*, APOBEC3G confirm -1 and UDG A3G counter -3.
Screening Cc1ccc(C(=O)NC(=S)N2CCN(c3ccccc3F)CC2)cc1 returned ALR inh -10, A3A deaminase -2, NRP1-CendR mod -1, M18AAP inhibitor -4, Yeast superoxide 94 and APOBEC3G inh 1.
For Cc1cc(C)c(C#N)c(=N)o1 the results were ALR inh -5, A3A deaminase -2, NRP1-CendR mod 8, M18AAP inhibitor 19, Yeast superoxide 99, APOBEC3G inh 58*, APOBEC3G confirm 90* and UDG A3G counter -2.
For Cc1nnc(SCc2nc3ccccc3s2)n1-c1ccccc1 the results were ALR inh -131, A3A deaminase -1, NRP1-CendR mod -24, M18AAP inhibitor 1, Yeast superoxide 92 and APOBEC3G inh -4.
`O=[N+]([O-])c1ccc(NN=Cc2cccc3ccccc23)nc1` gave NRP1-CendR mod -59.
S=C(Nc1ccc(Br)cc1Cl)NN1CCOCC1 was read as ALR inh 17, A3A deaminase 1, NRP1-CendR mod 0, M18AAP inhibitor -17, Yeast superoxide 91, APOBEC3G inh 61* and APOBEC3G confirm 3.
`COc1c(/C=N/NC(N)=S)c(C)nn1-c1ccccc1` gave ALR inh 11, A3A deaminase -2, NRP1-CendR mod 4, M18AAP inhibitor -5, Yeast superoxide 88 and APOBEC3G inh -2.
For CCc1ccccc1NC(=O)CNC(=O)c1ccc(S(=O)(=O)NCc2ccco2)cc1 the results were NRP1-CendR mod 3.
CC1CCCCN1C(=O)c1cnn2c(C(F)(F)F)cc(-c3ccco3)nc12 (stereo not given) was read as ALR inh 1, A3A deaminase -5, NRP1-CendR mod 4, M18AAP inhibitor -3, Yeast superoxide 88 and APOBEC3G inh -5.
`O=c1c2cccc(Cl)c2nc2n1Cc1ccccc1-2` gave ALR inh 1, A3A deaminase 3, NRP1-CendR mod -6, M18AAP inhibitor -11, Yeast superoxide 116, APOBEC3G inh 59*, APOBEC3G confirm 55* and UDG A3G counter -1.
`CCOc1ccccc1C=C1SC(=S)NC1=O` gave NRP1-CendR mod -46.
CC1CN(C(=O)c2cccc(S(=O)(=O)Nc3ccc(Cl)cc3)c2)CC(C)O1 (stereo not given) was read as A3A deaminase 18, NRP1-CendR mod 3, M18AAP inhibitor -7, Yeast superoxide 85 and APOBEC3G inh -9.
For CC[n+]1c(/C=C2\C=C(C)CC(C)(C)C2)sc2ccccc21 the results were A3A deaminase 20, NRP1-CendR mod -14, M18AAP inhibitor 16, Yeast superoxide 103, APOBEC3G inh 50* and APOBEC3G confirm 57*.
Cc1nnn(-c2nonc2N)c1C(=O)N/N=C/c1ccccc1O was read as ALR inh -13, A3A deaminase 24, NRP1-CendR mod -24, M18AAP inhibitor -4, Yeast superoxide 94, APOBEC3G inh 44*, APOBEC3G confirm 40* and UDG A3G counter 3.
S=c1[nH]nc(-c2ccccn2)n1/N=C/c1ccccc1 was read as ALR inh 14, A3A deaminase -3, NRP1-CendR mod -6, M18AAP inhibitor 6, Yeast superoxide 99, APOBEC3G inh 46*, APOBEC3G confirm 78* and UDG A3G counter -1.
For Cc1ccc(-n2nnnc2SCC(=O)N2CCNC2=O)cc1C the results were ALR inh 2, A3A deaminase -6, NRP1-CendR mod -1, Yeast superoxide 99 and APOBEC3G inh -7.
For O=[N+]([O-])c1ccc2c(c1)[nH]c(=S)n2-c1ccccc1 the results were ALR inh 38, A3A deaminase -1, NRP1-CendR mod 3, M18AAP inhibitor 2, Yeast superoxide 113, APOBEC3G inh 41*, APOBEC3G confirm 54* and UDG A3G counter -3.
Screening Cc1csc(SCC(=O)Nc2sc3c(c2C#N)CCC3)n1 returned ALR inh 8, A3A deaminase 6, NRP1-CendR mod -24, M18AAP inhibitor 6, Yeast superoxide 102, APOBEC3G inh 42* and APOBEC3G confirm 7.
Screening COc1ccccc1NC(=O)Nc1ccc(N2CCOCC2)cc1 returned ALR inh 50, A3A deaminase -2, NRP1-CendR mod -4, M18AAP inhibitor 2, Yeast superoxide 84 and APOBEC3G inh -10.
Screening S=c1[nH]nc(-c2cccs2)n1C1CCCCC1 returned ALR inh 35, A3A deaminase -8, NRP1-CendR mod 6, M18AAP inhibitor -3, Yeast superoxide 101, APOBEC3G inh 45*, APOBEC3G confirm 83* and UDG A3G counter -3.
